Common to all, as to assay type: functional
The subject of test [1] is Plasmodium falciparum. The test is described as follows: GSK_TCMDC: Inhibition of Plasmodium falciparum 3D7 in whole red blood cells, using parasite LDH activity as an index of growth. Test compounds present at 2uM.
Test [2] deals with Plasmodium falciparum. Nature of the test: GSK_TCMDC: Inhibition of Plasmodium falciparum Dd2 in whole red blood cells, using parasite LDH activity as an index of growth. Test compounds present at 2uM.
The next test concerns HepG2. Nature of the test: GSK_TCMDC: Percent inhibition of human HepG2 cell line. Test compounds present at 10uM.

`CS(=O)(=O)CCNCc1cccc(-c2cc3nccc(Nc4ccc(Oc5ccccc5)cc4)c3cc2Cl)c1`: the Inhibition came to 100% with Plasmodium falciparum [1], 82% in the test on Plasmodium falciparum [2] and 2% with HepG2.
Consider `COc1ccccc1C1CCN(C2CCC(NC(=O)/C=C/c3cc(F)cc(C(F)(F)F)c3)CC2)CC1` (stereo not drawn), for which the Inhibition is given as 98% in the test with Plasmodium falciparum [1], 57% with Plasmodium falciparum [2] and 92% in the test on HepG2.
The corresponding values for `O=C(/C=C/c1ccc([N+](=O)[O-])cc1)N1CCC(NS(=O)(=O)c2ccc(Br)cc2)CC1` are 93%, 5% and 0%.
Consider `O=C1c2cc(I)ccc2SC1c1ccccc1` (stereo not drawn), for which the figures for the Inhibition with Plasmodium falciparum [1], with Plasmodium falciparum [2] and with HepG2 were 96%, 98% and 0%, respectively.
For the compound `Cc1nnsc1C(=O)Nc1cccc(-c2ccc(-c3nc4cc(F)ccc4[nH]3)s2)c1`, the Inhibition in the test with Plasmodium falciparum [1] was determined as 89%; in the test on Plasmodium falciparum [2], 22%; in the test with HepG2 it was 62%.
Take `COc1ccc2ncc(F)c(CCN3CC[C@@H](CNCc4ccc5c(c4C)OCCO5)C3)c2n1.Cl`: the Inhibition was 94% in the test with Plasmodium falciparum [1], 11% with Plasmodium falciparum [2] and 17% in the test with HepG2.
`Cc1cc2nc(-c3ccc(SCC(=O)Nc4ccc5c(c4)OCCO5)nc3)[nH]c2cc1C`: the Inhibition is reported as 85% with Plasmodium falciparum [1], 6% in the test on Plasmodium falciparum [2] and 17% in the test on HepG2.
Turning to `Cl.Cl.N=C(N)c1ccc(-c2cc(-c3cccc(C(=N)N)c3)on2)cc1`, the Inhibition in the test on Plasmodium falciparum [1] turned out to be 96%; with Plasmodium falciparum [2] it was 45%; with HepG2, 7%.
The corresponding values for `COc1ccc(NC(=O)[C@H](CC(C)C)Nc2ccnc(Nc3ccccc3)n2)cc1.O=C(O)C(F)(F)F` are 92%, 32% and 0%.
The corresponding values for `COc1ccc(CNc2nc(NCCc3ccccc3)c3cc(OC)c(OC)cc3n2)cc1OC` are 100%, 100% and 48%.
For `COc1cc(F)c2ncc(Cl)c([C@@H](O)CN3CCC(NCc4ccc5c(n4)NC(=O)CO5)CC3)c2c1.Cl`, the values for the Inhibition in the test on Plasmodium falciparum [1], in the test on Plasmodium falciparum [2] and in the test with HepG2 were 100%, 100% and 12%, respectively.
Consider `CCc1cc(CNC2CCN(CCc3c(F)cnc4ccc(OC)nc34)CC2)cc2c1OCCO2.Cl`, for which the values for the Inhibition with Plasmodium falciparum [1], in the test on Plasmodium falciparum [2] and in the test on HepG2 were 100%, 94% and 46%, respectively.
For the compound `CCN(C(=O)NC)C1c2cc(C#N)ccc2OC(C)(C)C1O` (stereo not drawn), the Inhibition in the test with Plasmodium falciparum [1] came to 96%; with Plasmodium falciparum [2], 2%; with HepG2 it was 3%.
On the same counts, the results for `COc1ccc(-c2nc(NC(=O)COc3ccc(C(C)=O)cc3)sc2C)cc1` are 98%, 58% and 0%.
Regarding `COc1ccccc1N(C)CCNc1cc(C)nc(Nc2ccc(C)cc2)n1`, the Inhibition with Plasmodium falciparum [1] is listed as 93%; with Plasmodium falciparum [2] it was 25%; with HepG2, 9%.
For the compound `COc1cc(C2=NN(S(=O)(=O)c3c(Cl)cc(Cl)cc3Cl)CCCC2)ccc1Cl`, the Inhibition in the test with Plasmodium falciparum [1] is 98%; in the test on Plasmodium falciparum [2] it was 97%; in the test on HepG2 it was 3%.
The corresponding values for `CN(C)CCNC(=O)N1CCCN(c2ncnc3cc(-c4ccccc4)sc23)CC1.O=C(O)C(F)(F)F` are 96%, 37% and 5%.
Consider `CCc1cn(CCS(C)(=O)=O)c2ccc(C(=O)N[C@@H](Cc3ccccc3)[C@H](O)CNC(C)(C)CCCC(C)C)cc12.O=CO`, for which the Inhibition in the test with Plasmodium falciparum [1] is recorded as 87%; in the test with Plasmodium falciparum [2] it was 96%; with HepG2 it was 16%.
On to `CN(c1ccc2c(c1)nc(Nc1ccc(Cl)cc1)n2C)c1ccnc(Nc2ccc(CS(C)(=O)=O)cc2)n1.Cl`, for which the Inhibition was 97% with Plasmodium falciparum [1], 52% in the test on Plasmodium falciparum [2] and 91% in the test on HepG2.
For `Cc1cc(C2CCN(CCCCNC(=O)c3ccc(-c4ccc(C#N)cc4)cc3)CC2)c(C)cc1OCCO`, the results for the Inhibition in the test with Plasmodium falciparum [1], in the test on Plasmodium falciparum [2] and in the test on HepG2 were 96%, 68% and 20%, respectively.
In the case of `CC(C)CNCc1ccc(-c2ccc(CN(CCCN3CCN(C)CC3)C(=O)CCC3CCCC3)cc2)cc1.O=C(O)C(F)(F)F`, the Inhibition turned out to be 96% with Plasmodium falciparum [1], 87% in the test with Plasmodium falciparum [2] and 50% with HepG2.
With `Br.CC(C)c1ccc(OCCCON2C(=N)N=C(N)NC2(C)C)cc1`, the Inhibition with Plasmodium falciparum [1] is 93%; in the test on Plasmodium falciparum [2], 97%; in the test on HepG2, 69%.
The corresponding values for `O=[N+]([O-])c1ccc2nccnc2c1` are 97%, 0% and 0%.
In the case of `COc1ccc(NC(=O)Nc2cccc(-c3ccncc3)c2)cc1N1CCN(C)CC1`, the Inhibition was 98% in the test on Plasmodium falciparum [1], 57% with Plasmodium falciparum [2] and 9% in the test with HepG2.
`CCOc1ccccc1C(=O)N1CCc2cc3nccc(N4CCN5CCC[C@H]5C4)c3cc21`: the Inhibition in the test with Plasmodium falciparum [1] was 100%; with Plasmodium falciparum [2] it was 58%; with HepG2, 4%.
Regarding `O=C(Nc1ccc(-c2nc3ccccc3[nH]2)cc1)c1cccc(S(=O)(=O)N2CCOCC2)c1`, the Inhibition in the test with Plasmodium falciparum [1] came out at 89%; in the test on Plasmodium falciparum [2], 43%; in the test with HepG2, 6%.
As for `Cc1ccc(NC(=O)c2ccc(CN3CCCN(CCC(C)C)CC3)cc2)cc1C.O=C(O)C(F)(F)F`, the values for the Inhibition in the test with Plasmodium falciparum [1], in the test on Plasmodium falciparum [2] and in the test on HepG2 were 92%, 17% and 25%, respectively.
Regarding `CC(C)C[C@@H](/C=N/N1CCOC1=O)NC(=O)[C@H](CC(C)C)NC(=O)c1ccc(OCCN2CCOCC2)cc1`, the Inhibition is listed as 92% in the test on Plasmodium falciparum [1], 87% with Plasmodium falciparum [2] and 5% with HepG2.
As for `CCOc1cc(C2C(C(=O)OC(C)C)=C(C)NC3=C2C(=O)CC(c2ccc(Cl)cc2)C3)ccc1OC(C)=O` (stereo not drawn), the Inhibition is on record as 90% in the test on Plasmodium falciparum [1], 20% in the test on Plasmodium falciparum [2] and 16% with HepG2.
Turning to `C=CCn1c(Sc2ccc(C#N)c([N+](=O)[O-])c2)nnc1-c1ccc(Cl)cc1`, the figures for the Inhibition with Plasmodium falciparum [1], in the test on Plasmodium falciparum [2] and in the test on HepG2 were 97%, 85% and 13%, respectively.
For the compound `Br.CCCCCCn1c2c(c(=N)c3c1CCC3)CCC2`, the values for the Inhibition in the test with Plasmodium falciparum [1], with Plasmodium falciparum [2] and with HepG2 were 97%, 83% and 32%, respectively.

Values taken from ChEMBL document CHEMBL1157539, “Thousands of chemical starting points for antimalarial lead identification” (Nature, 2010).
